Most compounds without a hit are left out; they make up all but 6.9% or so of the library.
KB-V1 cytotox – qHTS assay for MDR1-selective chemotherapeutics: Primary screen using the drug-selected MDR subline cells KB-V1. KB-V1 MDR cells viability, CellTiter-Glo, 72 h. Potency, µM (doses to about 46.1 µM), usual class: cytotoxic. hit rate 3.4% among 400,000; also: potency is read from the fitted curve at half-maximal effect; % is scaled to controls: 0 for no effect and ±100 for the full control effect; nearly all actives have a fitted effect of over 60% in size
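qHTS viability screen in drug-selected KB-V1 MDR cells: 72 h compound treatment at 37 degrees C, ATP luminescence end point.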
ASM inhibitor – Inhibitors of Secretory Acid Sphingomyelinase (S-ASM): qHTS; placental ASM, HMU-PC fluorogenic substrate, 60 min; AID 504937, 2011; hit rate 0.006% among 340,000; Sphingomyelin phosphodiesterase (Homo sapiens), P17405; Potency, µM (series often up to 57.5 µM), for inactives: at the highest dose activity change, negative = inhibition, usual class: inhibitors; also: potency is read from the fitted curve at half-maximal effect
Target sequence (P17405 47-631 limits assumed): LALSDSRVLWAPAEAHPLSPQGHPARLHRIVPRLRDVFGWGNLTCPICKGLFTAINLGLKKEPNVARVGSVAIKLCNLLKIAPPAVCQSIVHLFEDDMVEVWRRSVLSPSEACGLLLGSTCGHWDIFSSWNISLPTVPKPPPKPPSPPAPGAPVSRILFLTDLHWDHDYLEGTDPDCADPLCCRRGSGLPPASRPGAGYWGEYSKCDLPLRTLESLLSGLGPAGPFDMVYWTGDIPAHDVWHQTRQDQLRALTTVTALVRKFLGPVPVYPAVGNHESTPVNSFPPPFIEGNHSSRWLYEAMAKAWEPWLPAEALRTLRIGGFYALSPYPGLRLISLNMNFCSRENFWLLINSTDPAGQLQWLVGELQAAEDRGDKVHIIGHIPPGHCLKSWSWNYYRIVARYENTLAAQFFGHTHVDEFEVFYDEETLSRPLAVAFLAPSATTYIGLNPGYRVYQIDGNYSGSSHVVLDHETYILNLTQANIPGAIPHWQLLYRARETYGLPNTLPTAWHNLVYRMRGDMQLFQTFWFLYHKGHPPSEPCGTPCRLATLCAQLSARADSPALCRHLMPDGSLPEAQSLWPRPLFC
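Fluorogenic HMU-PC substrate (9 uM final) is turned over by placental ASM in 60 min at 37 C after a 10 min compound preincubation. Reaction ended by alkaline stop (pH 10), with fluorescence read at 386/447 nm.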
KB-3-1 tox – qHTS assay for MDR1-selective chemotherapeutics: Primary screen using the parental adenocarcinoma cell KB-3-1. hit rate 1.4% among 400,000. AID 1347075, 2019. KB-3-1 viability, CellTiter-Glo ATP luminescence, 72 h. Potency, µM (top dose mostly 46.1 µM), usual class: cytotoxic; also: potency is read from the fitted curve at half-maximal effect; % is scaled to controls: 0 for no effect and ±100 for the full control effect; nearly all actives have a fitted effect of over 60% in size
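Multi-concentration cytotoxicity screen in KB-3-1 cells grown in DMEM lacking phenol red with 10% FBS. After 72 h at 37 °C with compound, ATP-dependent luminescence was recorded.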
SW480 rereplic – A quantitative high throughput screen for small molecules that induce DNA re-replication in SW480 colon adenocarcinoma cells. SW480 DNA re-replication, Hoechst DNA content imaging, 48 h. Potency, µM (series often up to 46.1 µM), for inactives: at the top dose re-replication activation, most hits filed as activators. hit rate 1.8% among 340,000. AID 624297, 2012; also: potency is read from the fitted curve at half-maximal effect; % of control where 0% means no effect; nearly all actives have a fitted effect of over 55% in size
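Readout is total intensity of Hoechst-stained nuclei, excited at 405 nm and collected at 500-530 nm. Compound treatment lasted 48 hr at 37 C in 5% CO2 before staining.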
Giardia killer – Small Molecules that selectively kill Giardia lamblia: qHTS. Giardia lamblia trophozoite viability. activity change, % at 7.66 µM, hits read low. hit rate 0.15% among 340,000. AID 540267, 2011; in the data active = activity change below about -80%; inconclusive = between about -30% and that limit;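 also: parasites exposed to compound for two days anaerobically before the ATP read; % is scaled to controls: 0 for no effect and ±100 for the full control effect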
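Trophozoites 100 cells/well + cpd; 48 hrs, 37 deg C, anaerobic. ATPLite 1-Step added, 15-30 min RT, luminescence read (ATP-based viability).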
MCF10A rerep – A quantitative high throughput screen for small molecules that induce DNA re-replication in MCF 10a normal breast cells; MCF 10A DNA re-replication, Hoechst nuclear intensity, 48 h; Potency, µM (top dose mostly 46.1 µM), without a hit: top-dose activity, positive = re-replication, most hits filed as activators; hit rate 2.9% among 350,000; AID 624296, 2012; also: potency is read from the fitted curve at half-maximal effect; % of control where 0% means no effect; nearly all actives have a fitted effect of over 50% in size
Active calls of the source: *. Unless noted, calls follow the shape of the dose curve; as a rule, active = well fitted curve in the direction sought with a large enough effect; inconclusive = small, poorly fitted or top-dose-only effect, or another doubt; inactive = no such curve, though single readings can be large; an effect the other way counts as inactive or inconclusive.

`COc1ccccc1N1CCN(C(=O)CN2C(=O)COc3ccc(S(=O)(=O)N4CCC(C)CC4)cc32)CC1` gave KB-V1 cytotox inconclusive and KB-3-1 tox inactive.
`O=C1COc2ccccc2N1Cc1c(F)cccc1Cl` gave KB-V1 cytotox inactive, ASM inhibitor -2%, KB-3-1 tox inactive, SW480 rereplic 50%, Giardia killer 18 and MCF10A rerep 23µM*.
Screening COc1ccc(C2SCCN2C(=S)Nc2ccc(Cl)cc2)cc1 (centres undefined) returned KB-V1 cytotox 23µM*, ASM inhibitor -2%, KB-3-1 tox inconclusive, SW480 rereplic 4%, Giardia killer 8 and MCF10A rerep -2%.
Screening N#Cc1ccsc1NC(=O)CN1CCN(S(=O)(=O)c2ccc3ccccc3c2)CC1 returned KB-V1 cytotox 6.5µM*, ASM inhibitor -1%, KB-3-1 tox inactive, SW480 rereplic -1%, Giardia killer -5 and MCF10A rerep 23%.
Screening Cc1cccc(-n2ncc3c(NC(C)C)ncnc32)c1 returned KB-V1 cytotox inactive, ASM inhibitor -5%, KB-3-1 tox inactive, SW480 rereplic -2%, Giardia killer -1 and MCF10A rerep 6%.
Screening COc1ccc(C(=O)/C=C2/c3ccccc3CC(C)(C)N2C)cc1 returned KB-V1 cytotox inactive, ASM inhibitor -18%, KB-3-1 tox inactive, SW480 rereplic inconclusive, Giardia killer 1 and MCF10A rerep inconclusive.
Cc1ccccc1CNC(=O)C1CCCCN1S(=O)(=O)c1ccc(F)cc1 (centres undefined) was read as KB-V1 cytotox inactive and KB-3-1 tox inactive.
Screening Oc1ccccc1C1C=C(c2ccc3c(c2)OCO3)NC(c2ccc(F)c(Br)c2)N1 (centres undefined) returned Giardia killer -11.
`O=C(Nc1ccc(OCC(F)(F)C(F)F)c(C(F)(F)F)c1)c1ccccc1O` gave KB-V1 cytotox inconclusive, ASM inhibitor -23%, KB-3-1 tox inconclusive, SW480 rereplic inconclusive, Giardia killer -6 and MCF10A rerep 12µM*.
Screening COc1ccc(-n2nc([N+](=O)[O-])c(=NCCc3ccc(OC)c(OC)c3)n2O)cc1 returned KB-V1 cytotox 2.6µM*, ASM inhibitor -5%, KB-3-1 tox inactive, SW480 rereplic 3%, Giardia killer -94* and MCF10A rerep 3%.
`Clc1ccc(CN2CCN(c3ncnc4scc(-c5cccs5)c34)CC2)cc1` gave KB-V1 cytotox 13µM*, ASM inhibitor -9%, KB-3-1 tox inconclusive, SW480 rereplic -3%, Giardia killer -17 and MCF10A rerep inconclusive.
For O=C(NC1CCCCC1)C(c1ccc(O)cc1)N(CC1CCCO1)C(=O)C1COc2ccccc2O1 (centres undefined) the results were KB-V1 cytotox 21µM*, ASM inhibitor -3%, KB-3-1 tox inactive, SW480 rereplic 10%, Giardia killer 0 and MCF10A rerep 0%.
COc1ccc(-c2cc3ccc(O)c(CN4CCOCC4)c3oc2=O)cc1OC was read as KB-V1 cytotox inconclusive and KB-3-1 tox inactive.
CC(=O)c1c(C)[nH]c(C2=NNC(=NCc3ccccc3)SC2)c1C was read as KB-V1 cytotox inactive, ASM inhibitor -3%, KB-3-1 tox inactive, SW480 rereplic 2%, Giardia killer -5 and MCF10A rerep -1%.
For Cc1cc(/C=N/NC(N)=S)c(C)n1-c1ccc(Br)cc1 the results were KB-V1 cytotox inconclusive, ASM inhibitor -3%, KB-3-1 tox inactive, SW480 rereplic 11%, Giardia killer -10 and MCF10A rerep inconclusive.
Screening CCOC(=O)c1cc(-c2ccccc2)sc1NC(=O)CSc1nnc(N)s1 returned KB-V1 cytotox inconclusive, ASM inhibitor 4%, KB-3-1 tox inactive, SW480 rereplic -12%, Giardia killer 5 and MCF10A rerep 5%.
For CCC(C)(C)NC(=O)C(c1ccco1)N(C(=O)c1csnn1)c1cccc(F)c1 (centres undefined) the results were KB-V1 cytotox 16µM*, ASM inhibitor 6%, KB-3-1 tox inactive, SW480 rereplic 7%, Giardia killer -6 and MCF10A rerep 18%.
COc1ccc(C2C(O)C(c3c[nH]c4ccccc34)=NN2C(=O)CCl)cc1 (centres undefined) was read as KB-V1 cytotox 15µM*, ASM inhibitor -7%, KB-3-1 tox inconclusive, SW480 rereplic 1.3µM*, Giardia killer 9 and MCF10A rerep 4.6µM*.
Screening CCOc1ccc(/C=N/NC(=O)C(C)N(c2ccc(OC)cc2)S(C)(=O)=O)cc1 (centres undefined) returned KB-V1 cytotox inactive, ASM inhibitor -1%, KB-3-1 tox inactive, SW480 rereplic -4%, Giardia killer 0 and MCF10A rerep -7%.
For CC(C)(C)c1ccc(N=C2SCC(=O)N2Cc2cccs2)cc1 the results were KB-V1 cytotox inconclusive, ASM inhibitor 5%, KB-3-1 tox inactive, SW480 rereplic inconclusive, Giardia killer 6 and MCF10A rerep 23µM*.
For CCc1ccccc1N(CC)C(=O)C1CCN(c2ncnc3c2nc2n3CCCCC2)CC1 the results were KB-V1 cytotox inconclusive, ASM inhibitor -7%, KB-3-1 tox inconclusive, SW480 rereplic inconclusive, Giardia killer -22 and MCF10A rerep 23µM*.
CCN(Cc1ccccc1)S(=O)(=O)c1ccc(C(=O)N(CCCN(C)C)c2nc3cc4c(cc3s2)OCCO4)cc1 was read as KB-V1 cytotox inactive, ASM inhibitor inconclusive, KB-3-1 tox inactive, SW480 rereplic inconclusive, Giardia killer 3 and MCF10A rerep inconclusive.
`Cc1[nH]c(=O)[nH]c(=O)c1C1N2CC3(C(C)C)CN1CC(C(C)C)(C2)C3=O` (centres undefined) gave KB-V1 cytotox inactive and KB-3-1 tox inactive.
`Cc1cc(N2CCOCC2)ccc1/C=C\[N+](=O)[O-]` gave KB-V1 cytotox inconclusive, ASM inhibitor 0%, KB-3-1 tox inactive, SW480 rereplic 5.8µM*, Giardia killer -4 and MCF10A rerep 18µM*.
CCN(Cc1ccccc1)C(=O)C1CCN(c2ncnc3c2nc2n3CCCCC2)CC1 was read as KB-V1 cytotox inactive, ASM inhibitor 2%, KB-3-1 tox inactive, SW480 rereplic 0%, Giardia killer 5 and MCF10A rerep 15%.
CCCCOc1ccccc1C1CC(=O)Nc2cc(OC)c(OC)cc21 (centres undefined) was read as KB-V1 cytotox inactive and KB-3-1 tox inactive.

Assay outcomes from PubChem BioAssay.
